# SMN2 splice up = increases expression of the SMN2 splice variant | 210,000 compounds, 2.8% hits | Potency, µM (highest dose often 46.1 µM), without a hit: at the top dose activity change, positive = activation, usual class: activators | AID 1458 | HEK293 SMN2-luciferase splicing reporter, luminescence, 30-36 h; also: % of control where 0% means no effect; nearly all actives have a fitted effect of over 55% in size
#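 qHTS luciferase splicing reporter: luminescence rises when SMN2 exon 7 is included in transfected HEK293 cells. Compound exposure lasted 30-36 h at 37C, with 4.5 mM final sodium butyrate as control, followed by a ONE-Glo read.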
# ELG1 genotoxic = genotoxicity induction in ELG1-luciferase HEK293T cells. HEK293T ELG1-luciferase reporter, luminescence, 16 h. 330,000 compounds, 1.3% hits. Potency, µM (titrated, usually from 46 µM), for the others: at the highest dose activity change, positive = activation, usual class: activators; also: % of control where 0% means no effect; nearly all actives have a fitted effect of over 60% in size
#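 Screening used a luciferase reporter fused to human ELG1 in HEK293T cells. Luminescence was read on a CCD plate imager after 16 hr exposure and 30 min ONE-Glo incubation.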
# Rab9 prom act = activates the Rab9 promoter | Huh7 Rab9 promoter-luciferase reporter, luminescence, 24 h | Potency, µM (highest dose often 9.22 µM), for the others: at the top dose activation, negative = inhibition, hits mostly activators | 320,000 compounds, 2.8% hits; also: % of control where 0% means no effect; nearly all actives have a fitted effect of over 60% in size
#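 Luminescence read-out: Huh7 cells stably expressing Rab9-luciferase, treated 24 h with compound at 37 °C, then lysed with luciferase reagent for 10 min at ambient before reading.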
# FLuc modulator = firefly luciferase modulation, counter-screen for miR-21 project. Potency, µM (doses to about 57.5 µM), inactives show at the highest dose activity change, negative = inhibition, actives largely listed as inhibitors. AID 588342. 360,000 compounds, 6.9% hits. P08659. purified FLuc, Km substrates, luminescence inhibition;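 also: plate controls were vehicle for no effect and reference inhibitor for full effect; nearly all actives have a fitted effect of over 55% in size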
# Target sequence (P08659 whole entry, looked up): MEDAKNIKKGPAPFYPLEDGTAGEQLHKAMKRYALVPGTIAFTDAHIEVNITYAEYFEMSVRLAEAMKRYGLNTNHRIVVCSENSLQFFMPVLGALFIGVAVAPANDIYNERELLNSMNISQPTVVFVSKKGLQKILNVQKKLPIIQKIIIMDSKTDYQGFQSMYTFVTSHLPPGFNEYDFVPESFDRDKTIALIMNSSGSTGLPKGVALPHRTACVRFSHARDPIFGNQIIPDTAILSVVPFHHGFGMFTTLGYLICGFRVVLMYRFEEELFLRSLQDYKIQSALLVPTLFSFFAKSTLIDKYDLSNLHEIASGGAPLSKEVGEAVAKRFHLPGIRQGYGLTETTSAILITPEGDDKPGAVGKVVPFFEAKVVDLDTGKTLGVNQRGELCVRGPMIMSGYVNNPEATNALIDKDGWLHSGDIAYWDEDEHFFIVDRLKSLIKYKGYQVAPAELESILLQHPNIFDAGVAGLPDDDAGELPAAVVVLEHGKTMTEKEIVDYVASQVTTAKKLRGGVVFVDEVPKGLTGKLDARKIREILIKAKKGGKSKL
#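 Purified P. pyralis luciferase, 10 nM final, with Km-level 10 uM D-luciferin and 10 uM ATP in 50 mM Tris acetate pH 7.5, 10 mM Mg acetate, 0.01% Tween-20, 0.05% BSA; 6-point qHTS titration about 60 µM downward; luminescence read.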
# NPC1 promoter act = activators of NPC1 promoter; Huh7 NPC1 promoter luciferase reporter, 24 h; Potency, µM (titrated, usually from 9.22 µM), without a hit: top-dose activation, actives largely listed as activators; 320,000 compounds, 2.4% hits; AID 485313; also: % of control where 0% means no effect; nearly all actives have a fitted effect of over 60% in size
#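 Stably transfected Huh7 (NPC1 promoter→luciferase), 1500 cells/well in Opti-MEM + 10% FBS, 2 h settle, then compound 24 h at 37 °C. Luminescence after 10 min with Amplite reagent.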
# p53 reactivator = mutant p53 re-activation in reporter cells; Potency, µM (series often up to 92.2 µM), without a hit: at the top dose activity change, positive = activation, usual class: activators; 320,000 compounds, 0.063% hits; H1299 p53-A138V BP100-luciferase reporter, luminescence, 24 h; AID 504706; also: % of control where 0% means no effect; nearly all actives have a fitted effect of over 45% in size
#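 p53-null H1299 cells stably carrying temperature-sensitive p53-A138V and a BP100-luciferase reporter were pinned with compounds (4-point, 1:5 series) and held 24 hrs at 37 deg C. Luminescence was read 10 min after detection reagent.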
# Starred values were filed as active, the others as inactive; ? = inconclusive; · = no result shown; ! = not active in a repeat; [ ] = another dose, or the depositor's remark. The list is not random: actives were taken first. Their share in the collection is about 7.3%. Calls follow the shape of the dose curve; as a rule, active = well fitted curve in the direction sought with a large enough effect; inconclusive = small, poorly fitted or top-dose-only effect, or another doubt; inactive = no such curve, though single readings can be large; an effect the other way counts as inactive or inconclusive. Potency is read from the fitted curve at half-maximal effect.
SMILES,SMN2 splice up,ELG1 genotoxic,Rab9 prom act,FLuc modulator,NPC1 promoter act,p53 reactivator
C/C(=N\N1C(=O)c2ccccc2NC1c1ccccc1)c1ccccc1O (stereo not drawn),2.82µM*,4.61µM*,0.631µM*,3.3%,?,7.6%
Cc1cc(C)cc(C(=O)Nc2ccc(-c3nc4ncccc4o3)cc2)c1,-4.8%,·,·,0.6%,·,·
CC(=O)Nc1cc(C)c2nc(NC(C)=O)sc2c1,·,?,25.8%,?,24.0%,10.4%
CC(C)(C)N=C1NN=C(c2ccc(Cl)cc2)CS1,·,?,0.631µM*,2.69µM*,0.794µM*,?
O=C(Nc1ccc(F)cc1F)c1cccc(C(=O)Nc2ccc(F)cc2F)n1,·,18.3µM*,-7.8%,-1.2%,-5.6%,?
COc1cc(N2Cc3ccccc3C2)ccc1C=O,·,3.98µM*,?,21.3µM*,?,8.4%
Cc1cc2oc(C(=O)Nc3cccnc3)c(C)c2cc1C,-12.7%,13µM*,?,?,?,?
Nc1cc(=O)nc(SCC(=O)Nc2ccc(F)cc2)n1-c1cccc(Cl)c1,5.3%,·,·,1.6%,·,·
COC(=O)c1[nH]c2ccccc2c1NC(=O)CN1CCN(c2cccc(OC)c2)C(C)C1 (stereo not drawn),-13.9%,-28.0%,-3.1%,3.0%,3.0%,0.1%
CCN(CC)S(=O)(=O)c1ccc2c(c1)nc(CCC(=O)Nc1ccc(N3CCOCC3)cc1)n2C,9.3%,-0.7%,1.0%,16.9µM*,-0.3%,1.5%
Cc1ccc(C)c(OC(C)C(=O)Nc2nccs2)c1 (stereo not drawn),·,-1.9%,-3.1%,-14.4%,-6.0%,-0.6%
O=C(Cc1cccs1)Nc1ccc(Cl)cc1,?,0.9%,24.7%,?,15.4%,15.3%
O=C(C1CC(=O)N(c2ccc3c(c2)OCCO3)C1)N1CCN(c2cccc(C(F)(F)F)c2)CC1 (stereo not drawn),·,-7.2%,2.2%,0.1%,-4.8%,-7.2%
Cc1c(C)c2ccc(OCc3ccc(C(=O)O)o3)c(C)c2oc1=O,68.4%,?,-4.1%,10.7µM*,-5.2%,-11.1%
O=C(NCc1cccnc1)c1cc(-c2ccccc2)on1,15.8µM*,20.6µM*,?,?,28.6%,23.9%
CN(C)CCCOC(=O)c1sc2ccccc2c1Cl,·,4.0%,0.4%,23.9µM*,-8.3%,5.1%
Cc1ccc(OCc2cc(C(=O)NCc3ccc(OC(F)(F)F)cc3)no2)cn1,·,-8.0%,2.0%,3.2%,-2.2%,-4.9%
Cc1sc2ncn(/N=C/c3ccco3)c(=O)c2c1C,·,?,?,10.7µM*,26.6%,5.8%
C/C(=N\Nc1cc(C)nc(-c2ccccc2O)n1)c1ccccc1O,·,-13.9%,-1.7%,15.1µM*,-0.1%,-0.8%
CC(C)NC(=O)c1cc(-c2cccs2)on1,12.6µM*,4.47µM*,2.82µM*,15.1µM*,3.16µM*,?
O=C(NCCc1ccccc1)c1cccnc1,?,13µM*,3.16µM*,?,?,13.3%
O=C(CN1C(=O)COc2ccc(S(=O)(=O)N3CCOCC3)cc21)NCc1ccc(Cl)cc1,·,·,·,5.7%,·,·
NNC(=O)c1ccc(CSc2nc3ccccc3[nH]2)cc1,20.6%,0.0%,3.2%,-4.0%,-2.2%,-0.6%
CC(C)OC(=O)Nc1ccc(-c2ccc(NC(=O)OC(C)C)cc2Cl)c(Cl)c1,·,2.0%,2.9%,2.2%,-2.1%,1.5%
Cc1c(/C=N/NC(=O)c2ccc3c(c2)OCO3)cnn1C,-2.8%,2.7%,1.5%,?,0.9%,?
SMILES,SMN2 splice up,ELG1 genotoxic,Rab9 prom act,FLuc modulator,NPC1 promoter act,p53 reactivator
Cc1ccc(C)c(NC(=O)C(Cc2ccccc2)N2Cc3ccccc3C2=O)c1 (stereo not drawn),·,·,·,-14.1%,·,·
NC(=O)c1sc2nc(-c3ccccc3)ccc2c1N,·,?,3.16µM*,2.13µM*,1.78µM*,-8.0%
Cc1ccc(S(=O)(=O)N/N=C/c2ccc(O)c(O)c2)cc1[N+](=O)[O-],-3.3%,9.5%,1.4%,-31.1%,-0.8%,3.6%
COc1ccc(-c2cc(C(=O)N3CCCCCC3)c3ccccc3n2)c(OC)c1,·,-15.6%,-2.2%,-10.6%,-5.7%,0.5%
CCc1ccccc1NC(=O)Cn1c(=O)n(-c2ccc(C)cc2)c(=O)c2cc(OC)c(OC)cc21,13.4%,·,·,8.1%,·,·
Cc1nn(C)cc1CNC(=O)Nc1cccc(Cl)c1,?,27.8%,3.55µM*,?,?,15.8%
CC(C)(C)c1csc(N/N=C/c2ccc(O)cc2)n1,·,?,?,21.3µM*,29.3%,-18.9%
N#C/C(=N/Nc1ccc(OC(F)(F)F)cc1)C(N)=S,·,-3.5%,-35.8%,10.7µM*,-25.2%,22.4%
NC(=O)CNC(=O)c1ccc(Cl)cc1,·,0.2%,-0.8%,0.4%,1.6%,0.5%
CN(c1ccccc1)S(=O)(=O)c1ccc(Cl)c(C(=O)NCc2ccccc2CN2CCCC2)c1,·,-1.5%,1.4%,2.9%,-1.1%,-0.9%
COc1ccc(Cl)cc1NC(=O)CSc1nc2ccccc2nc1N1CCCCC1,1.5%,·,·,-7.1%,·,·
COc1cc2c(cc1OC)CN(C(=O)Cc1c(F)cccc1Cl)CC2,·,-1.4%,-0.2%,0.0%,1.6%,-8.0%
O=C(CNC(=O)c1ccco1)Nc1ccc2c(c1)OCCO2,·,1.16µM*,1µM*,6.01µM*,1.78µM*,14.8%
FC(F)(F)c1cccc(NC(=S)NC2CCCC2)c1,-4.0%,-10.0%,-0.3%,-7.3%,-1.2%,2.1%
C#CCCCCCCCCCCCC(O)CC(O)COC(C)=O (stereo not drawn),-29.6%,·,·,·,·,·
Cc1ccc(Nc2nc(COC(=O)C3CC3)cs2)cc1,?,?,3.16µM*,4.26µM*,?,0.7%
C=CC[C@@](C(C)=O)(C(=O)OC)C(NC(=O)OC)c1ccccc1 (stereo partly drawn),-4.5%,·,·,·,·,·
Cc1ccc(OCC(=O)Nc2ccc3nn(-c4ccc(Cl)cc4)nc3c2)cc1,-16.5%,·,·,1.6%,·,·
CCOC(=O)/C(C#N)=C/c1c[nH]c2ccccc12,10.9%,8.2%,25.3%,19µM*,-2.9%,?
O=C1c2ccccc2C(=O)c2cc(NC(=O)C3CC3)ccc21,11.2µM*,?,2.24µM*,?,2.51µM*,15.6%
Cn1cnnc1SCC(=O)Nc1ccc(OCc2ccccc2)cc1,?,15.9%,?,15.1µM*,21.2%,4.1%
CCCc1cc(=O)[nH]c2nnc(SCC(=O)Nc3ccc(OC)cc3)n12,·,·,·,-13.5%,·,·
O=C(OCC(F)(F)F)c1cccc(COc2ccc3ccccc3c2)c1,0.447µM*,?,?,3.38µM*,1µM*,-9.3%
